Among the data in PMC5540273 (PLoS ONE, 2017) are Kd values, retold here.

pKd: −log10 of the molar value. A value given as a limit tells only on which side of the number the result lay.
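Note: kd values determined as follow-up on hits from a single-replicate KINOMEscan panel screen.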

For one test, the system named is CSF1R.
`O=C(Nc1ccccc1)Nc1cccc(Oc2ccc3nccn3n2)c1` gave a pKd of 7.57.

`CC(=O)Nc1nc2cnc(Nc3cc(NC(=O)c4cccc(CCC#N)c4)ccc3C)nc2s1` showed a pKd below 5.00.

`Cn1ccc2ncnc(Oc3ccc(NC(=O)Nc4ccccc4)cc3)c21` showed a pKd of 7.09.

A further test deals with CSNK1E.
As to `COc1ccc(Nc2nccc(NCCNC(=O)Nc3ccccc3F)n2)cc1` [GSK1379901], the negative-log Kd (pKd) was below 5.00.

For the molecule `CN(C)CCN(C)C(=O)c1cc(-c2ccncc2)c(-c2ccc(Cl)c(O)c2)o1.Cl.Cl` [SB-710397], the negative-log Kd (pKd) was 6.39.

In turn, `Cn1cncc1-c1ccc2ncnc(Nc3ccc(OCc4ccccc4)cc3)c2c1` [GW320571] showed a pKd below 5.00.

`CC(C)(C)c1ccc(C(=O)Nc2cn3cc(-c4cccnc4)ccc3n2)cc1` showed a pKd of 6.96.
